Reference: paper PMC5540273 (PLoS ONE, 2017)

Key:
AAK1 = details: concentration: 1 μM, replicates: in singlicate; n = 1
ABL1-nonphosphorylated = details: concentration: 1 μM, replicates: in singlicate; n = 1
ABL1-phosphorylated = details: concentration: 1 μM, replicates: in singlicate; n = 1
ABL2 = details: concentration: 1 μM, replicates: in singlicate; n = 1
ACVR1B = details: concentration: 1 μM, replicates: in singlicate; n = 1
ACVR1 = details: concentration: 1 μM, replicates: in singlicate; n = 1
ACVR2A = details: concentration: 1 μM, replicates: in singlicate; n = 1
p38-alpha = system: T1, p38-alpha
T1 construct: gene MAPK14

p38-beta = system: T2, p38-beta
T2 construct: gene MAPK11
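Throughout, for %Inh: KINOMEscan kinase panel screen.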
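Throughout, for Kd: kd values determined as follow-up on hits from a single-replicate KINOMEscan panel screen.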

SMILES	%Inh (AAK1) [%]	%Inh (ABL1-nonphosphorylated) [%]	%Inh (ABL1-phosphorylated) [%]	%Inh (ABL2) [%]	%Inh (ACVR1B) [%]	%Inh (ACVR1) [%]	%Inh (ACVR2A) [%]	Kd (p38-alpha) [nM]	Kd (p38-beta) [nM]	Kd (ZAK) [nM]
Cc1cccc(-c2nc(Nc3cccc(C(N)=O)c3)c3ccccc3n2)n1 [GW876019]	0	25	20	15	83	0	12	–	–	–
Cn1ccc2ncnc(Oc3ccc(Nc4nc5ccccc5[nH]4)cc3)c21	21	45	2	4	0	0	10	–	–	–
Cc1c(Cn2ccn3c(=O)cc(N4CCOCC4)nc23)cccc1C(F)(F)F [GSK2289044]	16	0	0	0	0	3	0	–	–	–
O=C(Nc1n[nH]c2cc(-c3cccc(F)c3F)ccc12)C1CC1 [SB-733894]	100	45	40	0	21	24	17	–	–	–
CS(=O)(=O)c1ccc(-c2nc3n(c2-c2ccncc2)CCC3)cc1 [SKF-105942]	14	0	8	9	0	10	0	–	–	–
Nc1ncnc2[nH]c(-c3ccccc3)nc12 [AH5015]	0	7	44	19	0	37	7	–	–	–
Cc1cc(N2Cc3ccccc3C2)nc(Nc2ccc(S(=O)(=O)N3CCOCC3)cc2)n1.Cl [GSK1669917]	1	0	0	0	0	2	0	–	–	–
C[C@@H]1CCCCN1c1cc(-c2ccc3c(N)n[nH]c3c2)nc(N)n1 [GSK2258759]	43	0	0	0	0	24	0	2100	–	–
Fc1cc(Cl)ccc1Nc1ccnc2cc(I)ccc12 [GW551191]	11	22	26	29	0	54	0	–	–	–
Cc1ccc(C(=O)Nc2ccc(Nc3ccnc4cc(-c5ccccn5)ccc34)cc2O)cc1.Cl [GW440146]	4	68	31	18	0	0	0	–	–	–
Cc1cccc(-c2nc(Nc3ccncc3)c3ccccc3n2)n1 [GW855857]	2	39	28	22	94.3	15	24	–	–	–
CC(C)(C)c1ccc(C(=O)Nc2cn3cc(Cl)ccc3n2)cc1	0	35	0	0	0	0	0	–	–	–
Cn1ccc2ncnc(Oc3cccc(C(=O)Nc4ccccc4)c3)c21	22	0	0	0	1	100	0	–	–	–
Cc1cc(NCC(c2ccccc2)c2ccccc2)nc(NCc2ccc(C(F)(F)F)cc2)n1 [GW497681]	0	0	0	0	0	0	0	–	–	–
Cc1cc(-c2ccc3c(c2)CC[C@@H](N[C@@H](C)c2ccccc2)C3)cnc1N.Cl [GW412617]	100	8	9	6	0	34	0	–	–	–
COc1cc2nccc(Nc3ccc(NC(=O)c4ccc(C)cc4)c(O)c3)c2cc1OC.Cl [GW440132]	12	28	0	16	13	0	0	–	–	–
Cc1ccc(NC(=O)Nc2cc(C(C)(C)C)nn2-c2ccccc2)cc1 [GSK1014915]	0	0	2	14	0	7	6	58	540	–
Cc1ccc(-c2cc(-c3c[nH]nc3-c3ccccn3)ccn2)cc1 [GW684088]	22	35	21	0	65	29	0	–	–	–

SMILES	%Inh (AAK1) [%]	%Inh (ABL1-nonphosphorylated) [%]	%Inh (ABL1-phosphorylated) [%]	%Inh (ABL2) [%]	%Inh (ACVR1B) [%]	%Inh (ACVR1) [%]	%Inh (ACVR2A) [%]	Kd (p38-alpha) [nM]	Kd (p38-beta) [nM]	Kd (ZAK) [nM]
COC(=O)c1c(-c2ccccc2)c2cc(OC)ccc2c(=O)n1Cc1ccccc1	22	66	0	12	0	0	0	–	–	–
Cc1c(O)cccc1Nc1ccnc2ccc(C(F)(F)F)cc12.Cl [GW466413]	0	42	70	43	0	73	13	–	–	–
Cc1csc(-c2nc(Nc3ccncc3)c3ccccc3n2)n1 [GW869640]	31	31	15	7	94.7	0	3	–	–	–
Cc1cccc(-c2nc(-c3ccc(S(C)(=O)=O)cc3)sc2-c2ccnc(NCCc3ccccc3)c2)c1	12	90.7	21	0	8	0	0	1900	–	–
COC(=O)c1c(-c2ccccc2)c2cc(C(=O)O)ccc2c(=O)n1Cc1ccccc1	3	77	7	7	9	0	36	–	–	–
Cc1cccc(-c2nc(Nc3ccc4[nH]ncc4c3)c3ccccc3n2)n1 [GW857175]	0	19	14	3	100	0	0	–	–	–
O=C(O)COc1ncnc2cc(-c3ccc4[nH]ncc4c3)sc12	52	33	7	0	31	1	4	–	–	–
Cc1ccc(NC(=O)Nc2cccc(Cl)c2)cc1-c1ccc(C(=O)Nc2ccncc2)cc1 [GSK1398468]	37	0	1	17	0	0	0	–	–	–
CN(C)CCN(C)C(=O)c1cc(-c2ccncc2)c(-c2ccc(Cl)c(O)c2)o1.Cl.Cl [SB-710397]	6	2	6	17	0	0	0	740	–	–
Cc1cccc(-c2cc(Nc3ccncc3)c3ccccc3n2)n1 [GSK223675]	12	0	0	0	88	0	0	–	–	> 10000
COc1ccccc1CNC(=O)c1cc(C(=O)c2ccccc2C)c[nH]1 [GSK364507]	2	0	0	21	0	0	0	270	–	–
CCn1c(-c2cccnc2O)nc2cnccc21 [SB-736715]	0	43	0	4	0	0	0	–	–	–
Clc1cc(Cl)cc(Nc2ccnc(Nc3cc(Cl)cc(Cl)c3)n2)c1 [GSK175726]	0	68	51	29	28	58	0	–	–	–
Cn1cncc1-c1ccc2ncnc(Nc3ccc(OCc4ccccc4)cc3)c2c1 [GW320571]	2	0	10	10	2	22	16	–	–	–
CCn1c(-c2ccccn2)nc2cnccc21 [SB-736398]	0	0	4	0	0	18	0	–	–	–
COc1cc2ncn(-c3cc(OCC4CCCO4)c(C(N)=O)s3)c2cc1OC (stereo not drawn) [GSK204607]	17	0	0	0	0	46	0	–	–	–
Cc1ccccc1-n1cnc2c(N)ncnc21 [SKF-97510]	1	100	3	0	0	10	0	–	–	–
